Compound activity from PubChem BioAssay.
D1 ag: Allosteric Agonists of the Human D1 Dopamine Receptor: qHTS. activation, % at 2 µM. AID 504660, 2011. HEK293 T-REx D1 cells, calcium flux, agonist mode. 360,000 compounds, 1% hits. D(1A) dopamine receptor (Homo sapiens), P21728; also: 0% is about no effect
Target sequence (P21728 whole entry, looked up): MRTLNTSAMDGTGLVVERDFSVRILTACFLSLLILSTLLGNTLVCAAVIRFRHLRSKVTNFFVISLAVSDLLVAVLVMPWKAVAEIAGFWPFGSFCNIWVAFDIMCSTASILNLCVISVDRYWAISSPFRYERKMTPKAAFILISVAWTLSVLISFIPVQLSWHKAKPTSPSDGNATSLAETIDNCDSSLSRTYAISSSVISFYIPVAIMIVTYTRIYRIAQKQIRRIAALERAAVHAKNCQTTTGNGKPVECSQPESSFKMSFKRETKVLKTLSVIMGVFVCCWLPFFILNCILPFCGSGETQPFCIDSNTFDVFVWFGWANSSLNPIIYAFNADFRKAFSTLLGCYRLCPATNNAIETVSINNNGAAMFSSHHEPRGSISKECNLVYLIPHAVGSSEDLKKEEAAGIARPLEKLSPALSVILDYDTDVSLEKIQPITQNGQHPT
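Agonism was scored from calcium flux recorded over 180 s (1 read/s) after pintool compound addition, following a 10-cycle baseline. Cells were inducible force-coupled HEK293 TREx D1, plated overnight at 30 C and loaded with no-wash calcium dye.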
D1 potentiator: Potentiators of Human D1 Dopamine Receptor: qHTS. D(1A) dopamine receptor (Homo sapiens), P21728. HEK293 TREx D1 cells, calcium flux, dopamine EC20 potentiation. potentiation, % at 10 µM. 360,000 compounds, 0.036% hits; in the data active = potentiation above about 30%; also: 0% is about no effect
TRHR enhancer: qHTS for Small Molecule Agonists and Allosteric Enhancers of Human TRH Receptor: Primary Screen for Enhancers; TRHR cells, fluo-8 calcium fluorescence, EC20 TRH enhancement; enhancement, % at 2 µM; 360,000 compounds, 0.66% hits; AID 493056, 2011; in the data active = enhancement above about 30%; also: 0% is about no effect
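TRHR-expressing cells loaded with fluo-8 calcium dye were read kinetically (ex 480/em 530) during compound addition, then stimulated with an EC20 of TRH (10 nM final). Enhancement of the Gq-mediated intracellular calcium response was scored.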
TRHR agonist: qHTS for Small Molecule Agonists and Allosteric Enhancers of Human TRH Receptor: Primary Screen for Agonists | TRHR cells, calcium flux fluo-8, FDSS agonist mode | 360,000 compounds, 0.18% hits | activation, % at 2 µM | AID 493084, 2011; also: 0% is about no effect
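Steps: seed TRHR cells overnight; add fluo-8 no-wash Ca dye, RT 30 min–1.5 h; record 10 s baseline; pin-transfer compounds; monitor fluorescence 1 cycle/s for the agonist window. Calcium increases flag candidate agonists.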
GRP78 ERSR act: qHTS for Inducers of the Endoplasmic Reticulum Stress Response (ERSR) in Human Glioma: qHTS; 420,000 compounds, 0.02% hits; U87-MG GRP78 promoter luciferase reporter, 16 h; Potency, µM, for the others: at the highest dose activation, actives largely listed as activators; active = well fitted activation curve with a large enough effect; also: potency is read from the fitted curve at half-maximal effect; series mostly up to about 76 µM; % of control where 0% means no effect; nearly all actives have a fitted effect of over 35% in size
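Stably transfected U87-MG glioma cells carrying a GRP78-based luciferase sensor; 16 h compound incubation. Luminescence end-point read 10 min after Bright-Glo addition at room temperature.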
D1 antag: Antagonist of Human D 1 Dopamine Receptor: qHTS. 360,000 compounds, 3.2% hits. HEK293 TREx D1 cells, calcium flux, dopamine EC80; stronger effect = lower value. D(1A) dopamine receptor (Homo sapiens), P21728. activity change, negative = inhibition, % at 10 µM; in the data active = activity change below about -30%; also: % is scaled to controls: 0 for no effect and ±100 for the full control effect
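HEK293 T-REx cells expressing inducible, force-coupled D1 receptor; no-wash Ca dye, 30–90 min RT. Cmpd → 180 s read at 1 Hz → EC80 DA → 180 s read.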
The depositor's hits bear a star; . = no result shown; ! = not confirmed by another sample. An excerpt weighted towards active compounds, which were near 4% of everything screened. Rule as the data show it, unless noted: active = activation above about 30%; inactive = the rest.

SMILES	D1 ag	D1 potentiator	TRHR enhancer	TRHR agonist	GRP78 ERSR act	D1 antag
CCn1c(=O)cc(SCC(=O)NCCCN2CCN(c3ccccc3F)CC2)c2ccccc21	30.0*	-14.1	0.1	-0.7	-1.0%	-80.6*
CCOc1cccc(C(=O)Nc2ccc3[nH]ncc3c2)c1	-4.2	-5.8	-4.2	-0.3	-2.7%	-31.7*
Clc1ccc(Nc2c(-c3ccccc3Cl)nc3ccc(Cl)cn23)cc1	-0.1	-2.0	11.9	0.2	1.0%	-40.7*
COC(=O)NC(c1cccc(C)c1)[C@@]1(C(=O)OC)CCCC1=O (stereo not given in full)	.	.	.	.	-4.3%	.
CCN(CC)c1ccc(/C=C(/C#N)c2nc3ccc(C)cc3[nH]2)c(OC(C)C)c1	100.0*	-2.1	15.7	82.8*	-0.7%	-21.6
COc1ccc(NC(=O)C2CCCN(S(=O)(=O)c3ccc4[nH]c(=O)ccc4c3)C2)cc1OC (stereo not given)	1.8	0.2	38.9*!	0.0	4.9%	-6.7
CCc1ccc(CN2CCC(n3nccc3NC(=O)C3CCCC3)CC2)cc1	9.1	31.7*	7.0	-0.3	-4.2%	68.4
COC(=O)c1[nH]c2cc(OC)c(OC)cc2c1NC(=O)CN1C[C@H]2C[C@@H](C1)c1cccc(=O)n1C2	-1.4	-0.7	1.6	-0.1	-1.0%	.
O=c1cc(N2CCCC2)c2ccccc2o1	0.5	-4.9	34.6*	0.3	-8.5%	3.1
CCOC(=O)c1ccc(NC(=O)CCC(=O)N2Cc3ccccc3Oc3ncccc32)cc1	36.9*	2.9	14.0	-1.0	0.4%	9.4
Cc1ccccc1CN1CCc2c(OCC(=O)N3CCCCC3)cccc2C1=O	3.5	-1.9	-3.6	0.1	-1.0%	-41.3*
O=C(Nc1cc(F)ccc1F)c1ccc2c(c1)nnn2C1CCCC1	5.2	-3.1	-1.3	-0.4	-3.7%	13.7
COCCn1c(=O)c(-c2cc(F)cc(F)c2)nc2cnc(N(C)C)nc21	.	.	.	.	-4.3%	.
CCCc1c(-c2ccc(O)cc2)nn(-c2ccc(O)cc2)c1-c1ccc(O)cc1	0.0	0.3	1.6	-0.6	-3.4%	2.9
CN(CCO)C(=O)c1cn(C2CCN(Cc3c(F)cccc3Cl)CC2)nn1	.	.	.	.	-4.1%	.
O=C(C[n+]1csc2ccccc21)c1ccc(I)cc1	.	.	.	.	-6.0%	.
Cc1c(C(=O)N/N=C/c2ccc(-c3ccccc3[N+](=O)[O-])o2)sc(N)c1C#N	-0.3	-10.4	1.8	-0.4	5.5%	-61.8*
CCC(C)C(NC(=O)C1CCC(C)CC1)C(=O)Nc1ccc(OC)cc1 (stereo not given)	0.6	-2.6	1.9	-0.7	2.9%	9.1
O=C(NC1CCCC1)C(c1ccncc1)N(C(=O)Cc1cccs1)c1cccc(F)c1 (stereo not given)	1.1	-3.6	1.1	-0.6	-1.5%	-31.5*
Cc1ccc(C)c(NC(=O)c2sc(Cl)nc2-c2ccccc2)c1	-1.5	2.5	3.0	-0.1	-3.6%	32.1
CCn1c(O)c(N=NC(=O)C2C(=O)NCC2c2ccccc2)c2ccccc21 (stereo not given)	1.0	-2.5	-6.0	-1.0	0.3%	-80.2*
Cc1csc2nc(COc3ccc(NC(=O)COc4ccccc4F)cc3)cc(=O)n12	6.4	-2.8	11.9	-0.2	-0.9%	-19.1
CC[C@H](C)[C@H](NC(=O)[C@H](Cc1ccc(O)cc1)NC(=O)[C@@H](NC(=O)[C@@H](N)CCCN=C(N)N)C(C)C)C(=O)N[C@@H](Cc1cnc[nH]1)C(=O)N1CCC[C@H]1C(=O)N[C@@H](Cc1ccccc1)C(=O)O	.	.	.	.	-4.8%	.
Cc1c(Cl)cccc1NC(=O)C(C)N(c1ccccc1)S(C)(=O)=O (stereo not given)	0.8	-1.6	-6.8	-0.5	-3.0%	14.1
O=C(NN=C1CCN(Cc2ccccc2)CC1)c1ccccc1O	0.0	-1.8	3.8	0.5	8.4%	-30.9*
SMILES	D1 ag	D1 potentiator	TRHR enhancer	TRHR agonist	GRP78 ERSR act	D1 antag
CCC1(c2ccc(O)cc2)NC(=O)N(C)C1=O (stereo not given)	.	.	.	.	-3.0%	.
CCOC(=O)N1CCN(C(=O)COc2cccc3c2CCN(Cc2ccccc2F)C3=O)CC1	1.4	1.3	7.5	-0.5	-0.1%	-30.5*
CCn1c(C(=O)Nc2c(C)cccc2C)cc2sc(Cl)cc21	1.3	-9.1	-5.2	0.2	-3.7%	-42.2*
COc1ccc(OCC(=O)N(Cc2sccc2C)C2CCS(=O)(=O)C2)cc1 (stereo not given)	0.3	-4.5	-1.3	-0.2	-6.2%	-72.5*!
CCCOc1ccc(CCc2n[nH]c(=S)n2-c2ccccc2)cc1	6.0	2.1	3.9	-0.9	-1.4%	4.1
OC(COc1ccc2cc(Br)ccc2c1)CN1CCN(c2ccccn2)CC1 (stereo not given)	-0.9	15.6	19.0	-0.1	3.5%	-6.4
Cc1cc(C(=O)COc2cccc3cccnc23)c(C)n1C	-4.5	0.1	5.8	-1.0	2.9%	0.9
Cc1ccc(-c2nc3cc(NC(=O)C(C)C)ccc3o2)cc1	-1.7	7.7	-5.7	-1.9	-1.1%	16.0
Cc1ccc(C(=O)/C=C\C(=O)c2ccc(C)cc2)cc1	2.2	-10.5	2.5	0.6	1.7%	-38.3*
Cc1ccc(S(=O)(=O)N2CCC(C(=O)OCC(=O)N(C)C3CCCCC3)CC2)cc1C	2.9	-10.4	-1.7	0.8	-4.6%	-37.8*
Cc1ccc(CNC(=O)C2CCC(=O)N(CCc3cccc(F)c3)C2)cc1 (stereo not given)	1.7	-10.8	-2.9	-1.4	-1.0%	-42.9*
Cc1cccc(N2CCN(C(=O)c3cccc(N4CCCC4=O)c3)C(C)C2)c1 (stereo not given)	5.4	-4.9	-11.2	-0.3	-3.9%	-23.8
CCc1cc(=O)oc2cc(C)cc(OC(C)C(=O)NCCCn3ccnc3)c12 (stereo not given)	0.8	-6.0	0.8	-0.2	2.5%	-0.7
Cc1cccc(NC(=S)NCCc2ccc3c(c2)OCCO3)c1C	3.6	-6.4	1.1	-1.2	-2.7%	-45.9*
CCn1c(=O)c2cc(C(=O)Nc3cc(OC)c(OC)c(OC)c3)sc2c2ccccc21	2.2	1.4	0.1	-0.1	-1.7%	12.3
C=CCn1cc([N+](=O)[O-])nc1C	0.6	-3.4	19.3	0.4	-0.1%	-31.0*
Clc1ccc[n+](CCCCC[n+]2cccc(Cl)c2)c1	.	.	.	.	-0.9%	.
O=c1c(/C=C(\O)c2ccc(F)cc2)nc2ccccc2n1-c1ccccc1	159.5*	7.9	-8.4	75.9*	2.3%	5.4
Cn1ccsc1=NC(=O)c1ccccc1F	0.7	-6.3	-3.6	0.0	-1.2%	-5.2
CC(C)(C)c1ccc(C(=O)C[n+]2cccc(Br)c2)cc1	.	.	.	.	-5.4%	.
CCN(CC)c1ccc(/C=C(\C#N)c2ccccn2)cc1	35.4*	-2.0	0.4	3.4	-13.8%	-86.6*
CCNc1ccc(/C=C/c2ccnc3ccccc23)cc1	.	.	.	.	0.0%	.
CCNCc1ccc(OCc2cccs2)c(OCC)c1	2.1	-4.3	-3.1	0.2	-1.0%	-15.8
